Data: PubChem BioAssay (EPA / NIEHS)
Records with an inconclusive call do not appear. Activity calls are given as the source filed them. Rule for the calls: active = hit-call score of the fitted dose curve at least 0.9, where 1 is the maximum; inconclusive = response in the unintended direction; inactive = score below 0.9.

Each compound was assayed against human Matrix Metalloproteinase-9 (MMP9), MMP9 (gene 4318) (UniProt P14780) (assay: NVS_ENZ_hMMP9: NovaScreen (NVS) Enzymatic Assay for human Matrix Metalloproteinase-9 (MMP9) (AID 2283190);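 note: active means inhibition seen as loss of fluorescence signal versus DMSO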).
Procedure: NVS_ENZ_hMMP9 is a biochemical, single-readout assay that uses extracted gene-proteins in a cell-free assay. Measurements were taken 1 hour after chemical dosing in a 96-well plate.NVS_ENZ_hMMP9 is one of one assay component(s) measured or calculated from the NVS_ENZ_hMMP9 assay. It is designed to make measurements of enzyme activity, a form of enzyme reporter, as detected with fluorescence intensity signals by Fluorescence technology.Data from the assay component NVS_ENZ_hMMP9 was analyzed into 1 assay endpoint. This assay endpoint, NVS_ENZ_hMMP9, was analyzed in the positive analysis fitting direction relative to DMSO as the negative control and baseline of activity. Using a type of enzyme reporter, loss-of-signal activity can be used to understand changes in the enzymatic activity as they relate to the gene MMP9. Furthermore, this assay endpoint can be referred to as a primary readout, because this assay has produced multiple assay endpoints where this one serves a enzymatic activity function. To generalize the intended target to other relatable targets, this assay endpoint is annotated to the protease intended target family, where the subfamily is matrix metalloproteinase.
Binding assays used specific radioligands (tritiated, iodinated) with non-radioactive competitive displacement ligands in agonist or antagonist protocols (as indicated) and various reference compounds and inhibitors to titrate specific binding to receptors and transporters. Most enzyme assays (CYPs, kinases, phosphatases, proteases, HDACs) used recombinant protein and specific substrates (fluorescence mostly, some colorimetric and radioactive) and inhibitors, followed by a biochemical separation of substrate and product. All assays for the biochemical HTS were initially run in duplicate at a single concentration (10 uM for CYP450 assays and 25 uM for all others). […] Each assay was run with positive and negative controls, and concurrent controls on every plate. The follow-up (secondary) screen tested active chemical-pairs in concentration series, as well as a few additional assays not tested in the primary screen, some selected negative inactives, and several cases re-run in the concentration series for confirmatory purposes.

Sequence of human Matrix Metalloproteinase-9 (MMP9), MMP9 (gene 4318) (P14780 whole entry, looked up): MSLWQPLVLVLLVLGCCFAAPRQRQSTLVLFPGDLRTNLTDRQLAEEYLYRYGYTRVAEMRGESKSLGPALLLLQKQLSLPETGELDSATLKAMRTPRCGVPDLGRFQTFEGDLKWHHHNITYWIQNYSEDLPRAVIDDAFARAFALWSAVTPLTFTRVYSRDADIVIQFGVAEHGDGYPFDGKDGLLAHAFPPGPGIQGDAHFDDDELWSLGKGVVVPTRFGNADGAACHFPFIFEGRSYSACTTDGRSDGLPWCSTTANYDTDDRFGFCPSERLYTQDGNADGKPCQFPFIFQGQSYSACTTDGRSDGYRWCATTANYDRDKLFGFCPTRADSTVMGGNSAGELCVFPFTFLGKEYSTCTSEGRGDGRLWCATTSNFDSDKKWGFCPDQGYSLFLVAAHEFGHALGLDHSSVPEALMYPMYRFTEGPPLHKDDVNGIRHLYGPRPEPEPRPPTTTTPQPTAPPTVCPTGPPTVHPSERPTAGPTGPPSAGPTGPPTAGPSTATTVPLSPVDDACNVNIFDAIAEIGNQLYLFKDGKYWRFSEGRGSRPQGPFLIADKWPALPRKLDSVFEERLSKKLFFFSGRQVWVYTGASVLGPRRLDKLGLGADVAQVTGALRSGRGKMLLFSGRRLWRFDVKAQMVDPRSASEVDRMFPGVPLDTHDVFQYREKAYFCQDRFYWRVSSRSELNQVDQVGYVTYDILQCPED

Row | SMILES | outcome | AC50
1 | NCCO | inactive | –
2 | CNC(=O)[C@H]1O[C@@H](n2cnc3c(NCc4cc(Cl)ccc4OCc4cc(C)no4)ncnc32)[C@H](O)[C@@H]1N | – | 8.35 µM (active)
3 | NS(=O)(=O)c1cc2c(cc1Cl)NCNS2(=O)=O | inactive | –
4 | CCCc1cc(=O)[nH]c(=S)[nH]1 | – | 8.66 µM (active)
5 | O=C(N[C@@H](Cc1ccccc1)[C@@H](O)C(=O)N1C[C@@H](O)[C@@H](O)C1)c1cc2cc(Cl)ccc2[nH]1 | inactive | –
6 | O=C(O)Cc1ccccc1Nc1c(Cl)cccc1Cl | inactive | –
7 | Nc1ccccc1N | inactive | –
8 | Cc1c(C(=O)O)c(O)cc2c1C(=O)c1c(O)c([C@@H]3O[C@H](CO)[C@@H](O)[C@H](O)[C@H]3O)c(O)c(O)c1C2=O | – | 4.45 µM (active)
9 | CCNc1cccc(C)c1 | inactive | –
10 | CCCCc1ccc2c(n1)[C@@H](c1ccc(OC)cc1C[C@H](C)C(=O)O)[C@H](C(=O)O)[C@H]2c1ccc2c(c1)OCO2 | inactive | –
